Measurements taken from ChEMBL document CHEMBL3988442, “University of Dundee, Small-Polar-MMV Screening Library” (2021).
Out of some 48,000 compounds screened, about 13,000 (27%) showed an effect of 50% or more. The list shows a part of the results.

What follows are compounds tested on Wolbachia pipientis (assay: Anti-Wolbachia Cell-Based Screen). Conditions: 5 µM.
Assay type: functional
Design: scale not given: in the data most compounds retested in dose-response had high values
In the case of `CC(C)Cc1noc(CN2CCN(CCOc3ccc(Cl)cc3)CC2)n1`, the “Percent Effect” value was -9.815%.
`CCOc1ccnc(N2CCN(C(=O)CCc3ccsc3)CC2)n1` was tested, and the “Percent Effect” value was 8.96%.
In the case of `NC(=O)c1ccc(-c2nc3c(c(=O)[nH]2)CCNC3)cc1`, the “Percent Effect” value was -6.229%.
With `C[C@@H]1CN(CC(C)(C)N2CCOCC2)C[C@@]1(O)C1CC1` the “Percent Effect” value was 17.03%.
`CN(C)C(=O)CNC(=O)Nc1cccc(Cl)c1SC(F)F` was tested, and the “Percent Effect” value was -14%.
In the case of `CN(C)C(=O)COC1COC2(CCN(CC3CCOCC3)CC2)C1.O=C(O)C(F)(F)F` (stereo not given), the “Percent Effect” value was 121.3%.
For `CC[C@@H](CO)NC(=O)c1coc(COc2ccc3sc(C)nc3c2)n1`, the “Percent Effect” value was -14.59%.
With `CCC1c2ccsc2CCN1C(=O)NCc1ccccn1` (stereo not given) the “Percent Effect” value was 11.42%.
In the case of `CC(C(=O)O)N1CCc2onc(-c3ccc4c(c3)OCO4)c2C1` (stereo not given), the “Percent Effect” value was -4.68%.
`Cc1nc2ccnn2c(C)c1CCC(=O)N1CCC(C(N)=O)CC1` was tested, and the “Percent Effect” value was 1.242%.
For `Cn1c(CN2CCCC2c2noc(C3CC3)n2)cc(=O)n(C)c1=O` (stereo not given), the “Percent Effect” value was -13.43%.
For `COCCN1CC2(CCC1=O)CCN(Cc1cc(F)ccc1Cl)CC2`, the “Percent Effect” value was 8.376%.
`CC(C)(C)c1cn2nc(N3CCOC(Cn4cncn4)C3)sc2n1` (stereo not given) was tested, and the “Percent Effect” value was 9.569%.
With `COCCCN1CCCN(C(C)c2nc(C3CC3)no2)CC1` (stereo not given) the “Percent Effect” value was -0.2305%.
For `COC(=O)c1cccc(S(=O)(=O)Nc2ncc(C)s2)c1`, the “Percent Effect” value was -16.51%.
With `COCCN1CCC(NCc2ccc(Cl)cc2)C1` (stereo not given) the “Percent Effect” value was 79.9%.
`Cc1cnc(C(=O)NCC2CCOc3ccccc3C2)cn1` (stereo not given) was tested, and the “Percent Effect” value was -13.56%.
In the case of `CN(C)c1cc(C2CCCN(C(=O)c3noc4c3CCCC4)C2)ccn1` (stereo not given), the “Percent Effect” value was 145.2%.
With `Cc1noc(C)c1CN1CCOC2(CCCN(c3ccccn3)C2)C1` (stereo not given) the “Percent Effect” value was -3.1%.
With `Cc1cc(C)n(CC2CCCN2CC(=O)NC2CCOCC2)n1` (stereo not given) the “Percent Effect” value was -0.8879%.
For `O=S1(=O)C[C@@H]2[C@H](C1)N(Cc1cc(Cl)cc(Cl)c1)CCN2CC1CC1`, the “Percent Effect” value was 5.878%.
For `CNC(=O)CCc1cc(C)nc(C2CCN(c3ccccc3)CC2)c1`, the “Percent Effect” value was 115.5%.
With `C[S+]([O-])c1nncn1CCc1ccccc1` (stereo not given) the “Percent Effect” value was -4.603%.
`Cc1ccc(-n2ncc(C(=O)NC3CCCCC3)c2N)cc1` was tested, and the “Percent Effect” value was 3.957%.
With `COC(CNC(=O)c1ccc[nH]1)c1cccc(Cl)c1` (stereo not given) the “Percent Effect” value was -25.79%.
In the case of `COC(=O)c1ccc(N2CCN(C(=O)c3cnn(C)c3)C(C)C2)cc1` (stereo not given), the “Percent Effect” value was 5.538%.
For `COCc1c(C(=O)N2CCCC(C(=O)c3nccn3C)C2)noc1C` (stereo not given), the “Percent Effect” value was -5.481%.
For `COc1ccc(C2=CNC(C(F)(F)F)=CC2N)cc1` (stereo not given), the “Percent Effect” value was 99.44%.
With `O=C(c1cc(-c2ccn(CC3CC3)n2)n2ccccc12)N1CCOCC1` the “Percent Effect” value was -12.76%.
`CN(CC(F)(F)F)C(=O)CNC(=O)N1CCCC(N(C)C)C1` (stereo not given) was tested, and the “Percent Effect” value was 95.13%.
In the case of `COc1ccc(CC(=O)N2CC[C@H](CO)[C@H](O)C2)c(OC)c1`, the “Percent Effect” value was 2.348%.
For `c1ccc(-c2nc3c(c(NCCc4c[nH]cn4)n2)CCNC3)cc1`, the “Percent Effect” value was 7.707%.
With `CCC(O)CN(Cc1ccccc1)S(=O)(=O)c1cnc(C)s1` (stereo not given) the “Percent Effect” value was -9.422%.
In the case of `Cc1cc(NC(=O)Cn2cnc(-c3cccs3)cc2=O)no1`, the “Percent Effect” value was 10.41%.
`COCCn1ccc(NC(=O)Nc2cccc(C#N)c2)n1` was tested, and the “Percent Effect” value was 15.59%.
For `CNCc1nc(-c2ccc3c(c2)OCO3)c[nH]1.Cl.Cl`, the “Percent Effect” value was -0.9226%.
With `O=C(NCC1CC1)C1CCC2(CCN(C(=O)c3cccs3)CC2)O1` (stereo not given) the “Percent Effect” value was 94.19%.
In the case of `Fc1ccc(CN2CCC(F)(F)C3(CCN(c4cnccn4)C3)C2)cc1.O=C(O)C(F)(F)F.O=C(O)C(F)(F)F` (stereo not given), the “Percent Effect” value was 95.57%.
`CCc1n[nH]c(C2CN(C(=O)c3cnc(C)s3)CCO2)n1` (stereo not given) was tested, and the “Percent Effect” value was 1.148%.
With `CC(C)(C)OC(=O)N1CCC(C(=O)NC2CCS(=O)(=O)C2)CC1` (stereo not given) the “Percent Effect” value was 6.733%.
`Cc1c[nH]nc1C1CCN(C(=O)C2CCCC2)C1` (stereo not given) was tested, and the “Percent Effect” value was 108.3%.
For `COc1ccc(-c2noc(-c3ccc(N4CCC[C@H]4CO)nc3)n2)cc1`, the “Percent Effect” value was -7.045%.
With `O=C(NC1=NCCCN1c1ccc(Cl)cc1)c1cccc(Cl)c1` the “Percent Effect” value was 17.77%.
With `CC(C)(C)C(O)CN1CCN(C(=O)c2cccc3[nH]ncc23)CC1` (stereo not given) the “Percent Effect” value was -4.967%.
For `CCOC(=O)c1sc2ccsc2c1CN.Cl`, the “Percent Effect” value was -6.159%.
`COc1ccc2nc(C3CC3)cc(C(=O)NCC(=O)N(C)C)c2c1` was tested, and the “Percent Effect” value was -4.105%.
`CN(C)CCCNc1ncnc2cccc(F)c12` was tested, and the “Percent Effect” value was -15.41%.
With `O=C(NCCCOC1CCCCC1)C1NCCc2[nH]cnc21` (stereo not given) the “Percent Effect” value was -2.739%.
`CSCc1cccc(C(=O)N2CCN(CC(C)O)CC2)c1` (stereo not given) was tested, and the “Percent Effect” value was -7.975%.
For `CC(C)NC(=O)NCCn1nc(C(F)(F)F)n(C)c1=O`, the “Percent Effect” value was -4.799%.
For `COc1ccc(-n2nc(C)c(C(C)=O)c2C)cc1CO`, the “Percent Effect” value was -7.291%.
In the case of `CN(C)C(=O)CN1C[C@H]2CCN(C(=O)c3ccccc3)CC[C@H]2S1(=O)=O`, the “Percent Effect” value was -0.2408%.
With `CC(=O)N(C)C(c1cccc(F)c1)c1ccccn1` (stereo not given) the “Percent Effect” value was 87.32%.
`O=C(NS(=O)(=O)c1ccc2c(c1)CCC2)C1COCCO1` (stereo not given) was tested, and the “Percent Effect” value was -6.627%.
With `Cc1c(Br)cccc1NC(=O)N(C)CCO` the “Percent Effect” value was -1.587%.
